Screening data from PubChem BioAssay.
BAZ2B inh = BAZ2B (human) inhibition; Potency, µM (doses to about 114 µM), inactives show at the top dose activity change, negative = inhibition, hits mostly inhibitors; hit rate 4.4% among 360,000; AlphaScreen BAZ2B-H3K14Ac peptide displacement; Q9UIF8; AID 504333; also: % is scaled to controls: 0 for no effect and ±100 for the full control effect; nearly all actives have a fitted effect of over 60% in size
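Complex of BAZ2B and biotin-H3K14Ac (50 nM apiece) forms over 30 min at RT, then faces library compounds up to 110 uM for another 30 min; AlphaScreen beads added, 20 min dark incubation, luminescence read.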
L3MBTL1 inh = L3MBTL1 (human) inhibition; Q9Y468; AlphaScreen L3MBTL1–H3K9me1 peptide binding; Potency, µM (series often up to 57.1 µM), for inactives: at the highest dose activity, negative = inhibition, usual class: inhibitors; hit rate 0.66% among 230,000; AID 485360; also: % is scaled to controls: 0 for no effect and ±100 for the full control effect; nearly all actives have a fitted effect of over 60% in size
Target sequence (Q9Y468 whole entry, looked up): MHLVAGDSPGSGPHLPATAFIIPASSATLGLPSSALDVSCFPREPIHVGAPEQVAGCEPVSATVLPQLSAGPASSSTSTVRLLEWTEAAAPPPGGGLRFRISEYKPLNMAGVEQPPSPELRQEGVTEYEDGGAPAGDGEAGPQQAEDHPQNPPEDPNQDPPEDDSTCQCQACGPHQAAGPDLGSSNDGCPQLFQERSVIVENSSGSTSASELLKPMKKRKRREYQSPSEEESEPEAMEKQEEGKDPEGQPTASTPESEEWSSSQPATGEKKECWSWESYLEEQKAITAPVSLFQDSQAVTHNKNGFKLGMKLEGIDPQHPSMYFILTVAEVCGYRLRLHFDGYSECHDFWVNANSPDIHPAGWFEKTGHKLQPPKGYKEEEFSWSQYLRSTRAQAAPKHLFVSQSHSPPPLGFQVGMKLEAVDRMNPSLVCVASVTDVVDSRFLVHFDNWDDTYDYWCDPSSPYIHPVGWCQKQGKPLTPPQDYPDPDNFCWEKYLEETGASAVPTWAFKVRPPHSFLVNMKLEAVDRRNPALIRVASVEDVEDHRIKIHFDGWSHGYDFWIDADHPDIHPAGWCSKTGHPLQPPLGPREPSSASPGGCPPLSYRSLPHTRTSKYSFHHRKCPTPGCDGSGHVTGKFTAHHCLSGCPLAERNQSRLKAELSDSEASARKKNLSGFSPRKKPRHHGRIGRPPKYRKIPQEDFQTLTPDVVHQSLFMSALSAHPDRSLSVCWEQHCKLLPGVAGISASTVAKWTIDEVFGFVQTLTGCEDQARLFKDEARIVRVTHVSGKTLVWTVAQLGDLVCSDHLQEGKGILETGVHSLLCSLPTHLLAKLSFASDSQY
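Read-out is AlphaScreen signal from streptavidin donor and nickel chelate acceptor beads (10 ug/mL final each) bridging L3MBTL1 (50 nM) and biotinylated K9-monomethylated H3(1-15) peptide (75 nM), after 30 min compound exposure at room temperature.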
JMJD2A Tudor = inhibitors of human JMJD2A Tudor domain; AlphaScreen JMJD2A-Tudor / H3K4me3 peptide binding; hit rate 4.4% among 390,000; Potency, µM (top dose mostly 114 µM), without a hit: top-dose activity change, negative = inhibition, actives largely listed as inhibitors; O75164; also: % is scaled to controls: 0 for no effect and ±100 for the full control effect; nearly all actives have a fitted effect of over 50% in size
G9a block = blocks human histone lysine methyltransferase G9a | Q96KQ7 | G9a H3K9 monomethylation, AlphaScreen, 2 h | Potency, µM (titrated, usually from 102 µM), for the others: top-dose activity, negative = inhibition, usual class: inhibitors | hit rate 8.8% among 350,000; also: % is scaled to controls: 0 for no effect and ±100 for the full control effect; nearly all actives have a fitted effect of over 75% in size
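Signal arises when biotinylated H3K9 peptide, once monomethylated, bridges streptavidin donor and antibody-captured acceptor beads. Enzyme at 20 nM was preincubated 15 min with test compounds; peptide 500 nM and SAM 20 uM then reacted for 2 h.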
HP1b binding inh = HP1-beta chromodomain-methylated histone interaction inhibition | AlphaScreen HP1-beta / biotin-H3K9me3 peptide binding | hit rate 0.56% among 390,000 | Potency, µM (highest dose often 114 µM), inactives show top-dose activity change, negative = inhibition, actives largely listed as inhibitors; also: nearly all actives have a fitted effect of over 70% in size
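HP1-beta protein (50 nM final) preincubated 30 min at room temperature with biotinylated H3(1-18)K9me3 peptide (50 nM) in PBS pH 7.4, 0.01% Tween-20, then compound added for 30 min. AlphaScreen streptavidin donor/nickel chelate acceptor beads (10 ug/mL final), 30 min dark, luminescence read.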
Numbers without * were called inactive; ? = inconclusive; nt = not tested or not shown; [ ] = remark or other dose. Compounds with a hit are over-represented: about 11% of the library has one in this group of screens. Calls follow the shape of the dose curve; as a rule, active = well fitted inhibition curve with a large enough effect; inconclusive = small, poorly fitted or top-dose-only effect; inactive = no such curve, though single readings can be large or run the other way. Potency is read from the fitted curve at half-maximal effect.

SMILES	BAZ2B inh	L3MBTL1 inh	JMJD2A Tudor	G9a block	HP1b binding inh
Cc1ccc(Nc2nc3ccccc3s2)c(C)c1	9%	5%	8%	16%[59 µM]	47%
O=C(Nc1ccc2nc(SCC(=O)N3CCCC3)sc2c1)c1cccc(F)c1	-27%	nt	-14%	3%[59 µM]	54%
CCC(C)NC(=O)Cn1c(=O)n(-c2ccc(OC)c(OC)c2)c(=O)c2ccccc21 (centres undefined)	-5%	nt	-12%	-5%[59 µM]	0%
CCOc1cc(N2CCOCC2)c(OCC)cc1NC(=O)COC(=O)CCn1c(C)csc1=O	-36%	-7%	-17%	?	3%
CCCCN(Cc1ccco1)C(=O)C1CCCN(c2ncnc3c2nc2n3CCCCC2)C1 (centres undefined)	?	nt	?	79µM*	37%
c1ccc2c(c1)Nc1cc3ccccc3cc1S2	-30%	-14%	-28%	40µM*	2%
COc1ccc(/C=C/C(=O)Oc2cccc(/C=N/NC(=O)COc3c(C)cccc3C)c2)cc1	100µM*	-2%	2%	-80%[12.7 µM]	20%
COc1cccc(C2(C)NC(=O)N(CC(=O)Nc3ccc(N4CCOCC4)cc3)C2=O)c1 (centres undefined)	nt	-3%	-11%	nt	30%
O=C(CCSCc1ccc(Cl)cc1)N1CCN(c2ccccc2F)CC1	3%	nt	0%	-12%[59 µM]	36%
CC(=O)N1CCc2cc(S(=O)(=O)NC(CC(C)C)C(=O)NCCc3cccc(C)c3)ccc21 (centres undefined)	nt	nt	4%	6%[59 µM]	31%
COc1ccccc1OCCOc1ccc(/C=C2/C(=N)N3OC(C)=CC3=NC2=O)cc1OC	-26%	0%	-36%	71µM*	11%
COc1ccccc1NC(=O)C1=C(C)Nc2nc(SCc3cc(C)ccc3C)nn2C1c1ccccc1 (centres undefined)	4%	nt	-6%	-2%[59 µM]	16%
CC(=O)Nc1ccc(NC(=O)c2ccc(-c3ccc([N+](=O)[O-])cc3)o2)cc1	-11%	nt	-10%	nt	11%
CCOc1cc(C2CC(=O)N3CN(C4CCCCC4)CSC3=C2C#N)ccc1O (centres undefined)	-25%	-4%	79µM*	2.2µM*	?
CC(C)c1ccc(N2C(=O)CC(NNC(=O)c3cccnc3)C2=O)cc1 (centres undefined)	-21%	-6%	-3%	56µM*	40%
Cc1cccc(NC(=O)c2c(NC(=O)c3ccccc3)sc3c2CCC3)c1	-1%	nt	21%	36%[59 µM]	108%
CC1=C(c2ccc(C)cc2)S(=O)(=O)N=C1N1CCN(c2ccccc2)CC1	-21%	nt	?	-51%[59 µM]	19%
CCCNC(=O)Cn1cnc2sc(C(=O)NCCN(CC)CC)c(C)c2c1=O	0%	2%	5%	79µM*	20%
COc1cccc(Cn2c(=O)c(CCc3ccccc3)nc3cnc(N4CCN(C)CC4)nc32)c1	nt	nt	nt	-5%[0.501 µM]	nt
CC(OC(=O)CN1C(=O)NC2(CCCC2)C1=O)C(=O)c1ccccc1 (centres undefined)	-1%	6%	-6%	-21%	35%
N#Cc1nc(Cc2cccc3ccccc23)oc1NCc1ccc(F)cc1	?	-17%	?	25µM*	?
NC(=O)C1CCN(c2nc(-c3ccccc3-c3ccccc3)cs2)CC1	?	-11%	45µM*	-1%[12.7 µM]	-15%
O=C(NCCCn1ccnc1)c1cccc(S(=O)(=O)Nc2ccc(Br)cc2)c1	-35%	?	-27%	11µM*	20%
N#CCC(=N)N1CCN(c2ccc(F)cc2)CC1	?	nt	-26%	-3%	12%
Cc1cc2c(s1)c1cnn(Cc3cc(C(F)(F)F)cc(Cl)c3F)c(=O)c1n2C	nt	nt	-27%	nt	nt
SMILES	BAZ2B inh	L3MBTL1 inh	JMJD2A Tudor	G9a block	HP1b binding inh
O=C(C1=C(O)C(=O)N(CCN2CCOCC2)C1c1ccc(Br)cc1)c1cc2ccccc2o1 (centres undefined)	?	nt	6%	?	29%
CC(=O)OCC(NC(=O)C(CCCCNC(=O)OCc1ccccc1)NC(=O)OC(C)(C)C)C1OC(n2ccc(=O)[nH]c2=O)C(OC(C)=O)C1OC(C)=O (centres undefined)	nt	nt	-14%	nt	27%
Cc1nc([N+](=O)[O-])c(C(=O)OCc2ccccc2)n1C	25%	nt	-10%	-5%	21%
CC(C)(C)C(=O)OCOP(=O)(OCOC(=O)C(C)(C)C)C(C)(Oc1ccc(O)cc1)P(=O)(OCOC(=O)C(C)(C)C)OCOC(=O)C(C)(C)C	nt	nt	nt	3.5µM*	nt
CC(C)Oc1ccc(C(=O)N(Cc2ccc(N(C)C)cc2)Cc2ccco2)cc1	13µM*	nt	25µM*	11µM*	?
O=C(c1ccc2c(Cl)c3c(nc2c1)CCCC3)N1CCN(c2ccccc2F)CC1	-2%[57.1 µM]	nt	-18%	?	28%
Cc1cc(C(=O)CSc2nnnn2-c2ccc(O)cc2)c(C)n1C	-10%	25%	45µM*	?	?
CN(C)S(=O)(=O)c1cccc(NC(=S)N/N=C/C2CC=CCC2)c1 (centres undefined)	-25%	-1%	13µM*	5.6µM*	38%
Cc1cc(NS(=O)(=O)c2ccc(NC(=O)COc3ccc(Br)cc3)cc2)nc(C)n1	-22%	nt	20µM*	nt	2%
CN(C(=O)c1cc2nc(-c3ccc4c(c3)OCO4)cc(C(F)(F)F)n2n1)c1ccc(OC(F)(F)F)cc1	6%	nt	10%	-5%[59 µM]	55%
COc1ccc(/C=C2\CN(Cc3ccccc3)C/C(=C\c3ccc(OC)c(O)c3)C2=O)cc1O	40µM*	nt	?	45µM*	?
COc1ccccc1NC(=O)C1CCN(C(=O)c2sc3nc[nH]c(=O)c3c2C)CC1	8%	nt	-7%	23%[59 µM]	24%[57 µM]
C=CCn1c(C(C)NC(=O)c2ccc(C)cc2)n[nH]c1=S (centres undefined)	3%	13%	8.9µM*	40µM*	24%
Cc1ccc(NC(=O)Cn2c(CCC(=O)O)ccc2-c2cccs2)cc1Cl	?	nt	?	45µM*	14%
O=S(=O)(N/N=C/c1cccnc1)c1ccc(Cl)c(Cl)c1	-5%	-3%	-16%	18µM*	13%
Cc1cccc(NC(=O)c2sc3nc(N4CCOCC4)c4c(c3c2N)CC(C)(C)OC4)c1	-3%	nt	-13%	-41%[59 µM]	32%
Nc1nsc2ccccc12	11%	-3%	-1%	40µM*	7%
Cc1cc2ncc(C(=O)Nc3ccccc3)c(C)n2n1	1%	8%	-8%	19%[12.7 µM]	50%
COc1ccc(C(=O)NNC(=O)c2ccncc2)cc1[N+](=O)[O-]	-2%	nt	-8%	-10%	43%
O=C(Nc1cccc(Cl)c1)c1ccc2nc(CCc3ccccc3)oc2c1	4%	nt	-5%	0%[59 µM]	16%[57 µM]
Cc1cc(OCC(=O)Nc2ccc(CN3CCOCC3)cc2)c2c(C)c(C)c(=O)oc2c1	-4%	nt	-20%	-13%	18%
CN(Cc1ccccc1)c1nc2c(S(=O)(=O)c3cccc(Cl)c3)nnn2c2ccsc12	-9%	nt	-16%	-9%[59 µM]	0%
O=C(C=Cc1ccccc1Cl)c1ccccc1	nt	nt	62%	nt	38%[57 µM]
CCC(=O)c1ccccc1OCCCCn1cncn1	28µM*	0%	5.6µM*	8.9µM*	?
